# Experimental data published in PubChem BioAssay (Tox21).
# Where “and” joins values, the source holds several entries; their conditions need not be identical. Identical values can stand only once. A number with no mark means an inactive call. Records with an inconclusive call do not appear. Entries that show only a call come without a potency. Calls of active or inactive are those of the source. Unless noted, calls follow the shape of the dose curve; as a rule, active = well fitted curve in the direction sought with a large enough effect in the repeat runs; inconclusive = weak or mixed curves; inactive = no such curve, though single readings can be large; an effect the other way counts as inactive or inconclusive.
# Key:
# [1] = qHTS assay to test for compound auto fluorescence at 535 nm (green) in HEK293 cells (AID 720680)
# [2] = qHTS assay to test for compound auto fluorescence at 460 nm (blue) in HEK293 cell free culture (AID 720681)
# How it was run: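 Test compounds were pinned into cell-free culture medium (DMEM with 10% FBS) and fluorescence was read directly at Ex/Em 405/460 nm. Signals were expressed as fluorescence equivalents of triamterene, with DMSO vehicle as control.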
# [3] = qHTS assay to test for compound auto fluorescence at 535 nm (green) in HEK293 cell free culture (AID 720682)
# How it was run: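 Measurement is a direct plate read of green fluorescence (485 nm in, 535 nm out) after compound addition to serum-supplemented DMEM lacking cells, with fluorescein used to express intensities.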
# [4] = qHTS assay to test for compound auto fluorescence at 590 nm (red) in HEK293 cell free culture (AID 720683)
# How it was run: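 Tox21 10K library compounds were pinned into cell-free DMEM with 10% FBS and fluorescence was read at excitation 540 nm. Activity is expressed as Rose Bengal sodium equivalency.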
# [5] = qHTS assay to test for compound auto fluorescence at 590 nm (red) in HepG2 cell free culture (AID 720684)
# How it was run: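 Red fluorescence (540 nm excitation, 590 nm emission) was measured after compound transfer into cell-free MEM supplemented with 10% FBS. Values are equivalencies against Rose Bengal sodium.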
# [6] = qHTS assay to test for compound auto fluorescence at 460 nm (blue) in HepG2 cell free culture (AID 720685)
# How it was run: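 Compound (23 nL) or DMSO pinned into cell-free MEM with 10% FBS; blue fluorescence read at 405/460 nm excitation/emission, expressed as auto-fluorescence equivalency to triamterene.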
# [7] = qHTS assay to test for compound auto fluorescence at 535 nm (green) in HepG2 cell free culture (AID 720686)
# [8] = qHTS assay to test for compound auto fluorescence at 460 nm (blue) in HepG2 cells (AID 720687)
# How it was run: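 Cells (2,000/well in MEM with 10% FBS) attached overnight at 37 C, then were exposed to compound or DMSO for 1 hr at 37 C, 5% CO2. Fluorescence read at Ex/Em 405/460 nm, expressed as triamterene-equivalent signal.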
# [9] = biological target: Glucocorticoid receptor (Homo sapiens) (UniProt P04150); test: qHTS assay to identify small molecule agonists of the glucocorticoid receptor (GR) signaling pathway (AID 720691; active = well fitted activation curve with a large enough effect in the signal ratio in the repeat runs, not every such curve was filed as active; the % refers to the signal ratio); conditions: GR-bla HeLa, beta-lactamase reporter ratio, 18 h; activation: at 62.4 µM (top of the series)
# Sequence of Glucocorticoid receptor (Homo sapiens) (P04150 whole entry, looked up): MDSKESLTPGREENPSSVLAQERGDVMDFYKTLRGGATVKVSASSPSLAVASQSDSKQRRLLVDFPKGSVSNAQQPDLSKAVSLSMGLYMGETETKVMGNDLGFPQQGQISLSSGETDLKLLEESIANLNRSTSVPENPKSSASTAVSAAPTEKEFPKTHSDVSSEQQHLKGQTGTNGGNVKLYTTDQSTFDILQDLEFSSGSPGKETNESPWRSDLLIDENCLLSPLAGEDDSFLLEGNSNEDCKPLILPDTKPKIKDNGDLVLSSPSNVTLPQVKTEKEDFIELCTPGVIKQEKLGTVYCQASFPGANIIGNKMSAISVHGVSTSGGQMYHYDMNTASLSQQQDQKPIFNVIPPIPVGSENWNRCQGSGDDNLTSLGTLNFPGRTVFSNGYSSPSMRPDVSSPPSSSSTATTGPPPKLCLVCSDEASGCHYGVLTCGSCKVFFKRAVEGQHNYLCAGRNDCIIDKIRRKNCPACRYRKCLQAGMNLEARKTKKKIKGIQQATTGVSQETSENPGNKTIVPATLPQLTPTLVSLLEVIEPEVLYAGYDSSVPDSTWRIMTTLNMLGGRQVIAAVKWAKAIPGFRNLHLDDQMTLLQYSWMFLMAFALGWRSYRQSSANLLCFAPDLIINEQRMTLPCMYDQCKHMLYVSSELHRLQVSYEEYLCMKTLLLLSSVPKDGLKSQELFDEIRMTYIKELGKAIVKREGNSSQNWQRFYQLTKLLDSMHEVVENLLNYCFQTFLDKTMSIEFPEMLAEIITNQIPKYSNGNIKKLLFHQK
# How it was run: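 Agonist mode in a HeLa line carrying a GRE-controlled beta-lactamase reporter. Compounds act for 18 h at 37 C before a 2 h room-temperature FRET substrate step and fluorescence reading.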
# [10] = biological target: Glucocorticoid receptor (Homo sapiens) (UniProt P04150); test: qHTS assay to identify small molecule antagonists of the glucocorticoid receptor (GR) signaling pathway (AID 720692; active = well fitted inhibition curve with a large enough effect in the signal ratio in the repeat runs, not every such curve was filed as active; the % refers to the signal ratio; also: potency is read from the fitted curve at half-maximal effect)
# How it was run: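 Cells plated, rested 4 h at 37 C/5% CO2; compounds in DMSO pin-transferred; dexamethasone added to 5 nM final; 18 h at 37 C; B/G FRET substrate added, 2 h room temperature; fluorescence measured.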
# [11] = qHTS assay to identify small molecule antagonists of the glucocorticoid receptor (GR) signaling pathway - cell viability counter screen (AID 720693); also: nearly all actives have a fitted effect of over 55% in size; also: potency is read from the fitted curve at half-maximal effect
# [12] = qHTS assay for identifying genotoxic compounds that show differential cytotoxicity against isogenic chicken DT40 cell lines with known DNA damage response pathways - wild type cell line (AID 743012); also: nearly all actives have a fitted effect of over 60% in size; also: potency is read from the fitted curve at half-maximal effect
# How it was run: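 Cells (DT40 wild type, 300/well) are treated with DMSO-dissolved compounds after a ~0.5 h pre-incubation and kept 40 h at 37 C/5% CO2. Viability is then measured by CellTiter-Glo luminescence following 30 min at room temperature.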
# [13] = qHTS assay for identifying genotoxic compounds that show differential cytotoxicity against isogenic chicken DT40 cell lines with known DNA damage response pathways - Rev3 mutant cell line (AID 743014); also: nearly all actives have a fitted effect of over 55% in size; also: potency is read from the fitted curve at half-maximal effect
# [14] = qHTS assay for identifying genotoxic compounds that show differential cytotoxicity against isogenic chicken DT40 cell lines with known DNA damage response pathways - Rad54/Ku70 mutant cell line (AID 743015); also: nearly all actives have a fitted effect of over 60% in size; also: potency is read from the fitted curve at half-maximal effect
# [15] = qHTS assay to identify small molecule antagonists of the androgen receptor (AR) signaling pathway - cell viability counter screen (AID 743033; also: nearly all actives have a fitted effect of over 45% in size; also: potency is read from the fitted curve at half-maximal effect)
# [16] = biological target: Androgen receptor (Homo sapiens) (UniProt P10275); test: qHTS assay to identify small molecule agonists of the androgen receptor (AR) signaling pathway using the MDA cell line (AID 743040; also: nearly all actives have a fitted effect of over 20% in size)
# Sequence of Androgen receptor (Homo sapiens) (P10275 whole entry, looked up): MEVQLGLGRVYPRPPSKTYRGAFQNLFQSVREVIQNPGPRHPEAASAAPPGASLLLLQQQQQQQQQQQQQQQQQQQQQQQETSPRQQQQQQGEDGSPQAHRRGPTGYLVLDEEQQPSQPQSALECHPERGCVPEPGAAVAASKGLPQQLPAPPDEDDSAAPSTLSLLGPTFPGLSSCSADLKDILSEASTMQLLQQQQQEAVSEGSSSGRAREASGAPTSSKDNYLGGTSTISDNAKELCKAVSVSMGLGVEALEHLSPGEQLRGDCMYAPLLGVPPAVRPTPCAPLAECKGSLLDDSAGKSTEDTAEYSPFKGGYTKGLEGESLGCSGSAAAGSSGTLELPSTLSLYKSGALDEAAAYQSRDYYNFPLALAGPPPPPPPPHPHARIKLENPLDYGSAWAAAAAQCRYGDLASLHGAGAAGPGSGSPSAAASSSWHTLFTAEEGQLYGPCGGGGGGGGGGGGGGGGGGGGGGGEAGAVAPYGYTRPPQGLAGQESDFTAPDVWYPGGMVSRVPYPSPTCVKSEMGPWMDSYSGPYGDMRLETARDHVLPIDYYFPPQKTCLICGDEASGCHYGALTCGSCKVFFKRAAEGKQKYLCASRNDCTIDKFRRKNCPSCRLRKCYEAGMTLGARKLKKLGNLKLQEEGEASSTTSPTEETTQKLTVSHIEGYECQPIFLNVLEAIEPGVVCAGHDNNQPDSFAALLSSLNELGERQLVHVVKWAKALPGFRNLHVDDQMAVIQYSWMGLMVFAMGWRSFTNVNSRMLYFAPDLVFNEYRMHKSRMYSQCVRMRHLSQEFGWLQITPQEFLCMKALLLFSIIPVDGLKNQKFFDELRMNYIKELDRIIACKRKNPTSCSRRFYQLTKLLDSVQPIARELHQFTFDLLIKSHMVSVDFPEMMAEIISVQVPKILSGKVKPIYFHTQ
# How it was run: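 MDA-kb2 breast carcinoma cells stably carrying an MMTV-driven luciferase reporter (AR- and GR-responsive) were seeded and held 5 h at 37C, 0% CO2, then exposed to compounds in DMSO for 16 h. Luminescence was read 30 min after ONE-Glo addition.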
# [17] = biological target: Androgen receptor (Homo sapiens) (UniProt P10275); test: qHTS assay to identify small molecule antagonists of the androgen receptor (AR) signaling pathway using the MDA cell line (AID 743042; also: nearly all actives have a fitted effect of over 55% in size; also: potency is read from the fitted curve at half-maximal effect)
# How it was run: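 MDA-kb2 cells (human breast carcinoma, stably carrying an MMTV-luciferase reporter responsive to AR and GR) were plated at 3,000 cells/well and preincubated 5 hr at 37C, then given compound plus R1881 agonist for 16 h. ONE-Glo luminescence was read.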
# [18] = qHTS assay to identify small molecule antagonists of the androgen receptor (AR) signaling pathway using the MDA cell line - cell viability counter screen (AID 743041; also: nearly all actives have a fitted effect of over 45% in size)
# How it was run: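 MDA-kb2 AR-luc human breast carcinoma cells (MMTV-luciferase, AR/GR responsive) were treated with compounds plus R1881 agonist for 16 h at 37 °C. Viability was read as CellTiter-Fluor fluorescence in the same wells as the reporter assay.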
# [19] = biological target: Androgen receptor (Homo sapiens) (UniProt P10275); test: qHTS assay to identify small molecule antagonists of the androgen receptor (AR) signaling pathway (AID 743035; active = well fitted inhibition curve with a large enough effect in the signal ratio in the repeat runs, not every such curve was filed as active; the % refers to the signal ratio)
# How it was run: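 Antagonism is scored as loss of R1881-driven beta-lactamase reporter expression in HEK293 cells carrying the reporter under a UAS element, after 16 h co-treatment at 37C and a 2 h room-temperature FRET substrate read.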
# [20] = biological target: Androgen receptor (Homo sapiens) (UniProt P10275); test: qHTS assay to identify small molecule agonists of the androgen receptor (AR) signaling pathway (AID 743036; active = well fitted activation curve with a large enough effect in the signal ratio in the repeat runs, with a control signal flat, not every such curve was filed as active; the % refers to the signal ratio)
# How it was run: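 Beta-lactamase under UAS control, stably integrated in HEK293 GripTite cells, reports receptor activation. After 16 h compound treatment, cells received FRET substrate for 2 h at room temperature before fluorescence reading.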
compound,measurement,setting,value
O=C1C(Cl)=C(Cl)C(=O)C(Cl)=C1Cl,outcome,[1],inactive
same,Potency,[2],inactive
same,outcome,[3],inactive
same,outcome,[4],inactive
same,outcome,[5],inactive
same,Potency,[6],inactive
same,Potency,[7],inactive
same,Potency,[8],inactive
same,Potency,[9],inactive
same,Potency,[10],30.9 µM (active)
same,Potency,[11],38.9 µM (active)
same,Potency,[12],13.6 µM (active) and 9.69 µM (active)
same,Potency,[13],8.6 µM (active) and 6.86 µM (active)
same,Potency,[14],17.2 µM (active) and 8.63 µM (active)
same,Potency,[15],17.3 µM (active) and 21.9 µM (active)
same,outcome,[16],inactive
same,Potency,[17],34.2 µM (active) and 30.6 µM (active)
Clc1c(Cl)c(Cl)c(Cl)c(Cl)c1Cl,"fluorescence, % of fluorescein",[1],0.081% [at 3.72 µM]
same,"fluorescence, % of fluorescent control",[2],-0.026% [at 3.72 µM]
same,activity change,[3],0.0009% [at 3.72 µM]
same,"fluorescence, % of fluorescent control",[4],0.029% [at 3.72 µM]
same,"fluorescence, % of Rose Bengal",[5],-0.0219% [at 3.72 µM]
same,"fluorescence, % of fluorescent control",[6],0.0528% [at 3.72 µM]
same,"fluorescence, % of fluorescein control",[7],-0.0548% [at 3.72 µM]
same,"fluorescence, % of fluorescent control",[8],-0.0163% [at 3.72 µM]
same,activation,[9],-0.383% [at 6.9 µM]
same,"activity change, negative = inhibition",[10],-10.3% [at 7.04 µM]
same,"viability change, negative = cytotoxic",[11],-7.19% [at 7.04 µM]
same,"activity change, negative = cytotoxicity",[12],20.8% [at 8.52 µM]
same,"activity, negative = cytotoxicity",[13],6.09% [at 8.53 µM]
same,"activity change, negative = cytotoxicity",[14],-2.7% [at 8.55 µM]
same,"activity change, negative = cytotoxicity",[15],3.9% [at 7.04 µM]
same,"viability change, negative = cytotoxic",[18],-2.06% [at 8.47 µM]
BrCCCBr,outcome,[1],inactive
same,Potency,[2],inactive
same,outcome,[3],inactive
same,outcome,[4],inactive
same,outcome,[5],inactive
same,Potency,[6],inactive
same,Potency,[7],inactive
same,Potency,[8],inactive
same,Potency,[9],inactive
same,Potency,[10],inactive
same,Potency,[11],inactive
same,Potency,[12],inactive
same,Potency,[13],inactive
same,Potency,[14],inactive
same,Potency,[15],inactive
same,Potency,[19],inactive
same,outcome,[20],inactive
same,outcome,[16],inactive
same,Potency,[18],inactive
same,Potency,[17],inactive
CCN(CC)CCc1c[nH]c2ccccc12,outcome,[1],inactive
same,Potency,[2],inactive
same,outcome,[3],inactive
same,outcome,[4],inactive
same,outcome,[5],inactive
same,Potency,[6],inactive
same,Potency,[7],inactive
same,Potency,[8],inactive
same,Potency,[9],inactive
same,Potency,[10],inactive
same,Potency,[11],inactive
same,Potency,[14],inactive
same,Potency,[15],inactive
same,Potency,[18],inactive
Oc1cccc(Cl)c1Cl,outcome,[1],inactive
same,Potency,[2],inactive
same,outcome,[3],inactive
same,outcome,[4],inactive
same,outcome,[5],inactive
same,Potency,[6],inactive
same,Potency,[7],inactive
same,Potency,[8],inactive
same,Potency,[9],inactive
same,Potency,[10],inactive
same,Potency,[11],inactive
same,Potency,[12],inactive
same,Potency,[14],inactive
same,Potency,[15],inactive
same,Potency,[18],inactive
Oc1cc(Cl)cc(Cl)c1,outcome,[1],inactive
same,Potency,[2],inactive
same,outcome,[3],inactive
same,outcome,[4],inactive
same,outcome,[5],inactive
same,Potency,[6],inactive
same,Potency,[7],inactive
same,Potency,[8],inactive
same,Potency,[9],inactive
same,Potency,[10],inactive
same,Potency,[11],inactive
same,Potency,[13],61.8 µM (active)
same,Potency,[14],61.8 µM (active)
